# From PubChem BioAssay (Tox21)
# Records with an inconclusive call do not appear. Active and inactive are the calls of the source. Calls follow the shape of the dose curve; as a rule, active = well fitted cell-killing curve with a large enough effect in the repeat runs; inconclusive = weak or mixed curves; inactive = no such curve, though single readings can be large or run the other way.
# Test: qHTS assay to identify small molecule antagonists of the androgen receptor (AR) signaling pathway - cell viability counter screen (AID 743033; also: nearly all actives have a fitted effect of over 45% in size)
# Settings: AR-bla HEK293 viability, CellTiter-Glo luminescence, 16 h; series mostly up to 58.5 µM; activity change, negative = cytotoxicity: at the top concentration
# From the text: National Center for Advancing Translational Sciences [NCATS]
# NIH Chemical Genomics Center [NCGC]
# U.S. Environmental Protection Agency [EPA]
# National Institutes of Environmental Health Sciences [NIEHS]
# National Toxicology Program [NTP]
# U.S. Food and Drug Administration [FDA]
# Androgen receptor (AR), a nuclear hormone receptor, plays a critical role in AR-dependent prostate cancer and other androgen related diseases. Endocrine disrupting chemicals (EDCs) and their interactions with steroid hormone receptors like AR may cause disruption of normal endocrine function as well as interfere with metabolic homeostasis, reproduction, developmental and behavioral functions. To identify the compounds that inhibit AR signaling, GeneBLAzer AR-UAS-bla-GripTite cell line (Invitrogen, Carlsbad, CA, USA) containing a beta-lactamase reporter gene under control of an Upstream Activator Sequence (UAS) stably integrated into HEK293 cells was used to screen the Tox21 10K compound library. The cytotoxicity of the Tox21 compound library against the AR-bla cell line was tested in parallel by measuring the cell viability using CellTiter-Glo assay in the same wells.
# Tox21 Assay Protocol Summary:
# AR-bla cells were dispensed at 2,000 cells/5 uL of assay medium per well into black wall/clear-bottom 1536-well plates using a Multidrop Combi (ThermoFisher Scientific, Waltham, MA) dispenser. After the assay plates were incubated at a 37C and 5% CO2 for 4 hr, 23 nL of compounds dissolved in DMSO, positive controls or DMSO only was transferred to the assay plate by a Pintool station (Kalypsys, San Diego, CA), followed by addition of 1 uL of agonist (R1881) in culture medium using a Bioraptr Flying Reagent Dispenser (FRD) workstation (Beckman Coulter, Indianapolis, IN, USA). The plates were incubated at a 37C and 5% CO2 for 16 h. After 1 uL of LiveBLAzerTM B/G FRET substrate was added using a Bioraptr FRD, the plates were incubated at room temperature for 2 h and fluorescence intensity was measured by an Envision plate reader (PerkinElmer, Shelton, CT). For cell viability readout that measures cytotoxicity, 4 ul/well of CellTiter-Glo reagent was added into the assay plates using a Bioraptr FRD. After 30 min incubation at room temperature, the luminescence intensity in the plates was measured using a ViewLux (PerkinElmer) plate reader.
# % is scaled to controls: 0 for no effect and ±100 for the full control effect.
Compound,outcome,"activity change, negative = cytotoxicity"
COCCCN,inactive,–
C[Si]1(C)O[Si](C)(C)O[Si](C)(C)O[Si](C)(C)O1,inactive,–
CCc1ccccc1CC,inactive,–
CC(C)(Oc1ccc(CCNC(=O)c2ccc(Cl)cc2)cc1)C(=O)O,inactive,–
N#Cc1ccccc1,inactive,–
C=CC(=O)OCCC(=O)O,inactive,–
CCCCCCCCCCO,inactive,–
CSc1ccc(Cl)cc1,inactive,–
O=C1c2ccccc2CCc2ccccc21,–,3.77% [at 78.9 µM] (inactive)
NCCCCCCN,inactive,–
CC(O)CC(C)(C)O (stereo not given),inactive,–
COc1ccc(CCC(C)=O)cc1,–,-7.06% (inactive)
CCO[Si](CCCN)(OCC)OCC,inactive,–
CC(=O)CC(C)(C)O,inactive,–
CN(C)c1ccc(O)c2c1C[C@H]1C[C@H]3[C@H](N(C)C)C(=O)C(C(N)=O)=C(O)[C@@]3(O)C(=O)C1=C2O,inactive,–
CCCCCCCCCCN,inactive,–
CCOCC(=O)O,inactive,–
CNC(=O)Oc1ccc2c(c1)[C@]1(C)CCN(C)[C@@H]1N2C,inactive,–
CC(C)=CCl,inactive,–
CC(C)OP(=O)(CP(=O)(OC(C)C)OC(C)C)OC(C)C,–,9.72% (inactive)

Compound,outcome,"activity change, negative = cytotoxicity"
CCNc1cccc(C)c1,inactive,–
C=CCc1ccc(OC)c(OC)c1,inactive,–
CC(C)(C)c1cc(Cc2cc(C(C)(C)C)c(O)c(C(C)(C)C)c2)cc(C(C)(C)C)c1O,inactive,–
CN(C)c1ccc(Cc2ccc(N(C)C)cc2)cc1,inactive,–
O=C(OCC1CCC2OC2C1)C1CCC2OC2C1 (stereo not given),inactive,–
OCc1ccccc1,inactive,–
COc1ccc(C)cc1N,inactive,–
NC(=S)NNC(N)=S,–,5.76% (inactive)
O=C1C(c2[nH]c3ccccc3c2O)=Nc2ccccc21,inactive,–
O=S(=O)(O)c1ccccc1,inactive,–
C=C(C)C(=O)OCC(C)C,inactive,–
COC(=O)c1cccnc1,inactive,–
NCCNCCN,inactive,–
CCCCCCCCCCCCCCCC(=O)OC(C)C,inactive,–
CC1(C)S[C@@H]2[C@H](NC(=O)COc3ccccc3)C(=O)N2[C@H]1C(=O)O,inactive,–
CCNC(=S)NCC,inactive,–
CCCCCCCO,inactive,–
CCO[Si](CCC#N)(OCC)OCC,inactive,–
COCCOC(=O)c1ccccc1C(=O)OCCOC,inactive,–
O=C1CCCC1,inactive,–
